# According to PubChem BioAssay AID493244 (The Scripps Research Institute Molecular Screening Center, 2011):
# The whole screen tested about 340,000 compounds, of which about 390 (0.11%) were called active.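 The calls were made as follows: active = inhibition above the mean inhibition of all tested compounds plus 3 SD (cut at about 17% in these data); inactive = the rest.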 The entries come from a sample that favours actives as a whole.
# Target: Troponin I, cardiac muscle (Homo sapiens) + Troponin T, cardiac muscle (Homo sapiens) + Troponin C, slow skeletal and cardiac muscles (Homo sapiens) (UniProt P19429+P45379+P63316)
# Assay: calcium desensitizers of cardiac thin filaments – biochemical, IANBD-TnC fluorescence, EC70 calcium, primary screen (AID 493244);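 also: assay run at fixed EC70 calcium of 1.6 mM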
# Settings: IANBD-labeled cardiac RTF, Ca2+ fluorescence; at 7.15 µM; hits give high values
row,SMILES,inhibition
1,COC(=O)C1=C(c2ccccc2)C[C@@H]2CC[C@H]1N2C(=O)N1CCCCC1,4.81% (inactive)
2,COc1ccc2c(c1O)-c1cccc3c1[C@@H](C2)N(C)CC3,4.82% (inactive)
3,Cc1ccc(-c2nc3ccccc3c(=O)n2-c2ccc(Br)cn2)cc1,-6.33% (inactive)
4,COc1ccc2c(c1)[C@]13CCCCC1C(C2)N(C)CC3 (stereo not given in full),-1.69% (inactive)
5,COC1=C[C@@H]2[C@@H]3Cc4ccc(OC)c(O)c4[C@]2(CCN3C)CC1=O,19.3% (active)
